# What was measured:
# Assay in all cases: DAPPL (digital affinity profiling via proximity ligation, sequencing); 10 mM Tris-HCl pH 7.5, 50 mM NaCl, 1 mM DTT, 4% glycerol, room temperature, 30 min; GST-TFs on glutathione beads, 16-mer random dsDNA library, 0.1% formaldehyde crosslink after washing; high values mean tight binding
# [1] = molecular target: T1, FLI1 (Homo sapiens, UniProt Q01543 1-452); details: protein: recombinant; tags: N-terminal GST; dsDNA, one strand shown
# T1 sequence: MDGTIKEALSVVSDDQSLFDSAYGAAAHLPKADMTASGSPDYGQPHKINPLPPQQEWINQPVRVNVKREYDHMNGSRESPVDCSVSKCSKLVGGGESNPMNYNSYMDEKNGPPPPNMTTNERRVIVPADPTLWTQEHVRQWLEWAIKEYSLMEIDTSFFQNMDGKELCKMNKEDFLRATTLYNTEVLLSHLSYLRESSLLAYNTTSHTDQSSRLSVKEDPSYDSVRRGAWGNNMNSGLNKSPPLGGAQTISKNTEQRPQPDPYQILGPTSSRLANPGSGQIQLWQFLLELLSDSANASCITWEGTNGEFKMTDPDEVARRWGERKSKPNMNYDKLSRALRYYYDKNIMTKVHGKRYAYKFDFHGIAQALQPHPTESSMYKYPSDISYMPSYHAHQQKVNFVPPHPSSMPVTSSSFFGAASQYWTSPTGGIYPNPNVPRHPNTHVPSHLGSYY
# Summary of the method: (§1)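 In yeast, human transcription factors were expressed with a GST fusion, then pulled down on glutathione beads and given DNA barcodes. Pooled with a tag-only sample, they were exposed to 200 nmole of a 16-mer random double-stranded DNA library (Tris/NaCl/DTT/glycerol buffer, room temperature, 30 min), washed, crosslinked with 0.1% formaldehyde, proximity-ligated using BsaI/T4 ligase for 1 h at 37 °C, PCR-amplified and read on an Illumina NextSeq500. Each hexamer's frequency of reads for a factor, divided by the matching frequency for the tag-only sample, gives the binding signal.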
# [2] = molecular target: T2, ELK1 (Homo sapiens, UniProt P19419 1-428); details: protein: recombinant; tags: N-terminal GST; dsDNA, one strand shown
# T2 sequence: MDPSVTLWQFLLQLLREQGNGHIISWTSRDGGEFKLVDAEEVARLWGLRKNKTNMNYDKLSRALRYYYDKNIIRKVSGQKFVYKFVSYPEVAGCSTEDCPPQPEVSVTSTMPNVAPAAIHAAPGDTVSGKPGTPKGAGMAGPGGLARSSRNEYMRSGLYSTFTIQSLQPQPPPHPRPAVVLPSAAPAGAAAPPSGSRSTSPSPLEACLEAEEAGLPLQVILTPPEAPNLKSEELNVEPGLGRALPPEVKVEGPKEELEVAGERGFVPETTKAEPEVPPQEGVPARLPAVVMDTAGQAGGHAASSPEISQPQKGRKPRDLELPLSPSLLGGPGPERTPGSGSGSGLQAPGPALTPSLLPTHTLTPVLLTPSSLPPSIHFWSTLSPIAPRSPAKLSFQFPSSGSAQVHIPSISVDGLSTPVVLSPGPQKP
# Summary of the method: as §1
# [3] = molecular target: T3, GABPA (Homo sapiens, UniProt Q06546 1-454); details: protein: recombinant; tags: N-terminal GST; dsDNA, one strand shown
# T3 sequence: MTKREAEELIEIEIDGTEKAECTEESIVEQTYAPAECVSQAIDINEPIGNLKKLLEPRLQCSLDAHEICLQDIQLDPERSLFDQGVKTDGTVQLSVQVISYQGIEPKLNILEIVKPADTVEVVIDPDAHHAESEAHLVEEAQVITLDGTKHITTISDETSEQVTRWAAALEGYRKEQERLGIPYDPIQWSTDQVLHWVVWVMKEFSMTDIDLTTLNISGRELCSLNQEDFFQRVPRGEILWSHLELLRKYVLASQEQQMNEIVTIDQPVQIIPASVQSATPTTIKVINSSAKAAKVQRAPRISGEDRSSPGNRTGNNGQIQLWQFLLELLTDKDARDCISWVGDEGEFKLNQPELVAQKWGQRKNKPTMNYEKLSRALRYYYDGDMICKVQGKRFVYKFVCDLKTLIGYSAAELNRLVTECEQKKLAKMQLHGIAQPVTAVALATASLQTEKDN
# Summary of the method: as §1
# [4] = molecular target: T4, ERG (Homo sapiens, UniProt P11308 1-479); details: protein: recombinant; tags: N-terminal GST; dsDNA, one strand shown
# T4 sequence: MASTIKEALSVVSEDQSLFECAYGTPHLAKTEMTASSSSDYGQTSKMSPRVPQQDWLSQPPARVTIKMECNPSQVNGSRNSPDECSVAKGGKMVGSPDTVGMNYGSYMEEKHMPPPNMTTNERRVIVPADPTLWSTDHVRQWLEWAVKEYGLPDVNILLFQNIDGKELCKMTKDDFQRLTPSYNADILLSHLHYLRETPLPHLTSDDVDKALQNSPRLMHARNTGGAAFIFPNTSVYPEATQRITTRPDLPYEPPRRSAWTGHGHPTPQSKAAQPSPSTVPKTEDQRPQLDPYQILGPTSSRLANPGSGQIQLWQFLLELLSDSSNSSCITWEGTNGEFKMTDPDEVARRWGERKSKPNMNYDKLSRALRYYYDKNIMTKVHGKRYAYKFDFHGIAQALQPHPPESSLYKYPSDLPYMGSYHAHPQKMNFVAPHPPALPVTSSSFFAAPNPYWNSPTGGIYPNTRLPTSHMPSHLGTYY
# Summary of the method: as §1
# [5] = molecular target: ELF1 (Homo sapiens, UniProt P32519 1-619); details: protein: recombinant; tags: N-terminal GST; dsDNA, one strand shown
# Summary of the method: as §1
# [6] = molecular target: T5, EHF (Homo sapiens, UniProt Q9NZC4 1-300); details: protein: recombinant; tags: N-terminal GST; dsDNA, one strand shown
# T5 sequence: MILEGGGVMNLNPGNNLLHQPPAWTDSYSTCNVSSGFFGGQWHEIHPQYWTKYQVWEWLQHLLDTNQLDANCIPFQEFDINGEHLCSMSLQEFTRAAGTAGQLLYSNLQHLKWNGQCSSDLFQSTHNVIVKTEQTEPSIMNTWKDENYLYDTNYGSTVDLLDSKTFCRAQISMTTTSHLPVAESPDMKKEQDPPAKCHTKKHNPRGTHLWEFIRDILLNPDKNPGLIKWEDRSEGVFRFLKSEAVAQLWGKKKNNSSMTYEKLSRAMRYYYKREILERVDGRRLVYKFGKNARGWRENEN
# Summary of the method: as §1
# [7] = molecular target: SPI1 (Homo sapiens, UniProt P17947 1-270); details: protein: recombinant; tags: N-terminal GST; dsDNA, one strand shown
# Summary of the method: as §1
# [8] = molecular target: SPIB (Homo sapiens, UniProt Q01892 1-262); details: protein: recombinant; tags: N-terminal GST; dsDNA, one strand shown
# Summary of the method: as §1
# [9] = molecular target: T6, ELK3 (Homo sapiens, UniProt P41970 1-407); details: protein: recombinant; tags: N-terminal GST; dsDNA, one strand shown
# T6 sequence: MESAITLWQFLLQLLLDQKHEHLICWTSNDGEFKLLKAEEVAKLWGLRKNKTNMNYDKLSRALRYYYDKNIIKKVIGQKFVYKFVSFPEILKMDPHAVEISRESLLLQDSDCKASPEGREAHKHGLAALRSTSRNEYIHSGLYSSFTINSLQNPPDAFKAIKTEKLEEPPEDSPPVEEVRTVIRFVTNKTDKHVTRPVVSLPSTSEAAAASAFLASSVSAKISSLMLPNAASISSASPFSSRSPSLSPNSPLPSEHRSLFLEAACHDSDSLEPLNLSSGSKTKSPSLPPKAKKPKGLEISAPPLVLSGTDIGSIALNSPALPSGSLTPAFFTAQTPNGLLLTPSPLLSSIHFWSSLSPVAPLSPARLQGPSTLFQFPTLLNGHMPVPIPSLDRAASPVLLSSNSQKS
# Summary of the method: as §1
# [10] = molecular target: T7, FEV (Homo sapiens, UniProt Q99581 1-238); details: protein: recombinant; tags: N-terminal GST; dsDNA, one strand shown
# T7 sequence: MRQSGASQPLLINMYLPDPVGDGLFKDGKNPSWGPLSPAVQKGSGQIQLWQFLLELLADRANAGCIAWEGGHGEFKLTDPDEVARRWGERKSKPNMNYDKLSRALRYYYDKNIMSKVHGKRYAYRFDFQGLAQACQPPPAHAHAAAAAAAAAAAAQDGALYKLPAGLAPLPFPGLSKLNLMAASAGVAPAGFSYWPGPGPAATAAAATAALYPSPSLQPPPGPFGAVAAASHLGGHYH
# Summary of the method: as §1
# [11] = molecular target: ETV5 (Homo sapiens, UniProt P41161 1-510); details: protein: recombinant; tags: N-terminal GST; dsDNA, one strand shown
# Summary of the method: as §1
# [12] = molecular target: HSF1 (Homo sapiens, UniProt Q00613 1-529); details: protein: recombinant; tags: N-terminal GST; chain copies: 3; dsDNA, one strand shown
# Summary of the method: as §1
# [13] = molecular target: T8, SPIC (Homo sapiens, UniProt Q8N5J4 1-248); details: protein: recombinant; tags: N-terminal GST; dsDNA, one strand shown
# T8 sequence: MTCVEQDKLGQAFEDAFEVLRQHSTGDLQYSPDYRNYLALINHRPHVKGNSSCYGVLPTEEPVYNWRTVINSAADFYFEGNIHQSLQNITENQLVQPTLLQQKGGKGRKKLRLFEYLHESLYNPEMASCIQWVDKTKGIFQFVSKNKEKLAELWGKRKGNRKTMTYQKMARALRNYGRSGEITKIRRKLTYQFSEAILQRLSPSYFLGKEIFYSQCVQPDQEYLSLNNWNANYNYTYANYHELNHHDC
# Summary of the method: as §1
# [14] = molecular target: ELF4 (Homo sapiens, UniProt Q99607 1-663); details: protein: recombinant; tags: N-terminal GST; dsDNA, one strand shown
# Summary of the method: as §1
# [15] = molecular target: T9, ELK4 (Homo sapiens, UniProt P28324-2 1-405); details: protein: recombinant; tags: N-terminal GST; dsDNA, one strand shown
# T9 sequence: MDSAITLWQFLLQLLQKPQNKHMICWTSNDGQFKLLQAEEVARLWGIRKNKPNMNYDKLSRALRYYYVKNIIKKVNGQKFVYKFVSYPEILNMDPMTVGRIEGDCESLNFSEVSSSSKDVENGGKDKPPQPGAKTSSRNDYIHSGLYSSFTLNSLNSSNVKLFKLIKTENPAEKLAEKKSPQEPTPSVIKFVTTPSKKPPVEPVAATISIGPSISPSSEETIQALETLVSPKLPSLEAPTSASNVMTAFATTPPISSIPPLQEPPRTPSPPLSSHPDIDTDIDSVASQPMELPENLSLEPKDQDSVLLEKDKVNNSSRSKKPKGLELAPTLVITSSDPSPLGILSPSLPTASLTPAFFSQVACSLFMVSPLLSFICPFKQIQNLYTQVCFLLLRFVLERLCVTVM
# Summary of the method: as §1
# [16] = molecular target: T10, ETV2 (Homo sapiens, UniProt O00321 1-342); details: protein: recombinant; tags: N-terminal GST; dsDNA, one strand shown
# T10 sequence: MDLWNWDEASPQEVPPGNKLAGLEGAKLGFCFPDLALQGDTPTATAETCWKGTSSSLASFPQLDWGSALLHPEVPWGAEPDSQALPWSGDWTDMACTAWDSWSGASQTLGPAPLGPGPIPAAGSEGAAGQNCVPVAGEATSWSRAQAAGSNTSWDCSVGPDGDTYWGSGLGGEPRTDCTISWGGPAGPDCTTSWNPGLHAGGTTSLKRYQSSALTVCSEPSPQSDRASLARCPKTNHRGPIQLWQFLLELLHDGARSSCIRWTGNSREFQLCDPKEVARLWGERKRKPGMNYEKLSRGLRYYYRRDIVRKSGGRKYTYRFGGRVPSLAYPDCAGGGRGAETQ
# Summary of the method: as §1
# [17] = molecular target: T11, ELF3 (Homo sapiens, UniProt P78545 1-371); details: protein: recombinant; tags: N-terminal GST; dsDNA, one strand shown
# T11 sequence: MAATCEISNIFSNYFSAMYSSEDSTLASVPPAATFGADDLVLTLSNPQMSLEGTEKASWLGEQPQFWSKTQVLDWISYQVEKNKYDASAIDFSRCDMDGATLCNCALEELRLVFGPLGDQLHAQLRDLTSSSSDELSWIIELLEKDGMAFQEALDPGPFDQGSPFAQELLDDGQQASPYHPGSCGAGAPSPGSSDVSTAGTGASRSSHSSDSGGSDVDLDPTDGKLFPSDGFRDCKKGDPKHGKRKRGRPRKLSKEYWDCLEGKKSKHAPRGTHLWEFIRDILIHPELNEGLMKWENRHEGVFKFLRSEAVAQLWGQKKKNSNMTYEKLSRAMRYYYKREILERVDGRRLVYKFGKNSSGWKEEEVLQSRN
# Summary of the method: as §1
# [18] = molecular target: CRX (Homo sapiens, UniProt O43186 1-299); details: protein: recombinant; tags: N-terminal GST; dsDNA, one strand shown
# Summary of the method: as §1
# [19] = molecular target: ETV1 (Homo sapiens, UniProt P50549 1-477); details: protein: recombinant; tags: N-terminal GST; dsDNA, one strand shown
# Summary of the method: as §1
# Sequence of CRX (O43186 whole entry): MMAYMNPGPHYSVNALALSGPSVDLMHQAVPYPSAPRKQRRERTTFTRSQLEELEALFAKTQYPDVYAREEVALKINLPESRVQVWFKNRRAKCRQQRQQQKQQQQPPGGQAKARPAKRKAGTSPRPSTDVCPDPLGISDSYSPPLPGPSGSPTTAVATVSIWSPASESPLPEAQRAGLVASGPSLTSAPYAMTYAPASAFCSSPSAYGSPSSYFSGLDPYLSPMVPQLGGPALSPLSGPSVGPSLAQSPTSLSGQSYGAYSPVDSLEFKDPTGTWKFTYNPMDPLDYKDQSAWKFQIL
# Sequence of ELF4 (Q99607 whole entry): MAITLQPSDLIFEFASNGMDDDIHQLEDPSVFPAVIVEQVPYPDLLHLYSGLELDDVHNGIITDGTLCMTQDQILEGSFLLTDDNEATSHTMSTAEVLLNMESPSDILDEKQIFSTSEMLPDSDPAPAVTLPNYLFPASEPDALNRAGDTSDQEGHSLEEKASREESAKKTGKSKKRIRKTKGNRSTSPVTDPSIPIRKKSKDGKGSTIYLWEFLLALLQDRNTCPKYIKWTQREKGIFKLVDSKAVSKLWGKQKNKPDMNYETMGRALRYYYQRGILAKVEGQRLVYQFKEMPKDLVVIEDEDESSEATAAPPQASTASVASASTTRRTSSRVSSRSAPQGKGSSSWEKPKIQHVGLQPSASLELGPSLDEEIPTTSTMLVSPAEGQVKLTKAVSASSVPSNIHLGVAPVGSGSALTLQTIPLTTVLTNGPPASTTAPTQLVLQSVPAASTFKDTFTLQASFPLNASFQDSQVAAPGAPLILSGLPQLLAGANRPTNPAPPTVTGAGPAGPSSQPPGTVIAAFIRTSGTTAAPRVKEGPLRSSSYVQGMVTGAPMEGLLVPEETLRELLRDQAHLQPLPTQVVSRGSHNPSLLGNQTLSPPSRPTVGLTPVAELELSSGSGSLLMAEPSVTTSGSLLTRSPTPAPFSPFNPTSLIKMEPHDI
# Sequence of ELF1 (P32519 whole entry): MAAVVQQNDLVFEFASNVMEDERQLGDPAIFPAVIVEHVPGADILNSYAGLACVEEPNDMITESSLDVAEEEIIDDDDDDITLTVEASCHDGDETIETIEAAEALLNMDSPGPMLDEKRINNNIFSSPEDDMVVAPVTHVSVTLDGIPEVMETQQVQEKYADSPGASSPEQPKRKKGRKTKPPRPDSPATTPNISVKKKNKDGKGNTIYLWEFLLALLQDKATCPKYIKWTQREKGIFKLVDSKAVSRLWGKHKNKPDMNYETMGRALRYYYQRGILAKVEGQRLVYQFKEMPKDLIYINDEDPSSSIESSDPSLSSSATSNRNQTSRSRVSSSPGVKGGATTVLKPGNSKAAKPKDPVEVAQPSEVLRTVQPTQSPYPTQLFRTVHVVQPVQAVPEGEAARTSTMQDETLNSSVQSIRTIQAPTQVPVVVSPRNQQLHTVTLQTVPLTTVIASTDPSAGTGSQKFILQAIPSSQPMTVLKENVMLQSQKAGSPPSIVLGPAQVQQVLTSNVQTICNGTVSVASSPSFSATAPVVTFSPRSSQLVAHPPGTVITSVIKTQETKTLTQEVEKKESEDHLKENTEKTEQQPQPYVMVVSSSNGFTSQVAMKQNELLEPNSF
# Sequence of ETV1 (P50549 whole entry): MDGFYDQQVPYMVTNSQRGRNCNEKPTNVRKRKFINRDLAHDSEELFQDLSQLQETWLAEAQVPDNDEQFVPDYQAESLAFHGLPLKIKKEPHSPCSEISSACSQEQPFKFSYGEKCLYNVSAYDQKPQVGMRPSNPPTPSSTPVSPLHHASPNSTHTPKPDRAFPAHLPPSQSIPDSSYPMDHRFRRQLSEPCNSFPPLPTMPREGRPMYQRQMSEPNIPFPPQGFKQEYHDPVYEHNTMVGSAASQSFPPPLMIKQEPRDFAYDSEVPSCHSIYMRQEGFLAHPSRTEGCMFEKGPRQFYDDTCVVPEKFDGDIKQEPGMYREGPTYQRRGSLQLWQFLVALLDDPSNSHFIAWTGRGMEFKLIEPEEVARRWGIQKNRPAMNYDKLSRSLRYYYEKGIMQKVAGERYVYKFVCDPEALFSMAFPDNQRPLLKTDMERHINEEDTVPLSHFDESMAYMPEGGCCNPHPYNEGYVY
# Sequence of HSF1 (Q00613 whole entry): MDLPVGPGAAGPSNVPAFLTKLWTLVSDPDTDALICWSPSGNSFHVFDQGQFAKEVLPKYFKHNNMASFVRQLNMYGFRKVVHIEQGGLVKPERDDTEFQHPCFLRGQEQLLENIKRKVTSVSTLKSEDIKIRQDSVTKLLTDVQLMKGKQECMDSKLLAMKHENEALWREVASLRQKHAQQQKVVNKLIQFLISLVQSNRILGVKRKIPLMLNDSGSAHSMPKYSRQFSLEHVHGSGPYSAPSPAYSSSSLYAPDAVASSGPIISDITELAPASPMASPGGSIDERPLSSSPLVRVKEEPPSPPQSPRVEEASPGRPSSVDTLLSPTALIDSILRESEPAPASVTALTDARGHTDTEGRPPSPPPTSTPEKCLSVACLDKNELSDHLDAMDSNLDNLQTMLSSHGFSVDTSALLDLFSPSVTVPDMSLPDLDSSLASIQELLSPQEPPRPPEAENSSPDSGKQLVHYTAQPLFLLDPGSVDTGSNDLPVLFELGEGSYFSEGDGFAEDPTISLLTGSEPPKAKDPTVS
# Sequence of ETV5 (P41161 whole entry): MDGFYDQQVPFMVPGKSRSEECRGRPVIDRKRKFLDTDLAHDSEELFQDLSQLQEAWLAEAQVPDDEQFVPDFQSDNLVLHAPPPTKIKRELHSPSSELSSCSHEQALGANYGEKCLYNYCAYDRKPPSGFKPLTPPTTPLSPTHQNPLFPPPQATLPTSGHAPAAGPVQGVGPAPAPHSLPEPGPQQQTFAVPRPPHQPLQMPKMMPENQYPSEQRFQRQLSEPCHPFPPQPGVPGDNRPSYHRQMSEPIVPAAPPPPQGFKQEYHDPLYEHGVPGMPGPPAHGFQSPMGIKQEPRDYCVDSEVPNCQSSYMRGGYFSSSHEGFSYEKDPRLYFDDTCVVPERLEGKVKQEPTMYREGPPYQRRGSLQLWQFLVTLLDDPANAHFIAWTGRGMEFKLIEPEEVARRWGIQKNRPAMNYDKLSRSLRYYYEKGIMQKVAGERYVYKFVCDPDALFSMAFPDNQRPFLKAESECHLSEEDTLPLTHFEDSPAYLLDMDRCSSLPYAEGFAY
# Sequence of SPIB (Q01892 whole entry): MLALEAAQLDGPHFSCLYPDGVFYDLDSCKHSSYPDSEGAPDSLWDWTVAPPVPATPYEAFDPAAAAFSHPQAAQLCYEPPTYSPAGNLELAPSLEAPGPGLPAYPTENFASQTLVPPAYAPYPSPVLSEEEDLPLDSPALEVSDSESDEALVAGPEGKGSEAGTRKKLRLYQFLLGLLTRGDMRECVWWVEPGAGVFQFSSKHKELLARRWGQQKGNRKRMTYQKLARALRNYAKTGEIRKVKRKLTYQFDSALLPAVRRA
sequence,measurement,setting,value
TAAAAA,binding signal,[1],"1.27 fold enrichment (6-mer frequency, TF over GST control)"
same,binding signal,[2],"1.13 fold enrichment (6-mer frequency, TF over GST control)"
same,binding signal,[3],"1.36 fold enrichment (6-mer frequency, TF over GST control)"
same,binding signal,[4],"1.26 fold enrichment (6-mer frequency, TF over GST control)"
same,binding signal,[5],"1.26 fold enrichment (6-mer frequency, TF over GST control)"
same,binding signal,[6],"1.29 fold enrichment (6-mer frequency, TF over GST control)"
same,binding signal,[7],"1.53 fold enrichment (6-mer frequency, TF over GST control)"
same,binding signal,[8],"1.35 fold enrichment (6-mer frequency, TF over GST control)"
same,binding signal,[9],"1.32 fold enrichment (6-mer frequency, TF over GST control)"
same,binding signal,[10],"1.29 fold enrichment (6-mer frequency, TF over GST control)"
same,binding signal,[11],"1.3 fold enrichment (6-mer frequency, TF over GST control)"
same,binding signal,[12],"1.56 fold enrichment (6-mer frequency, TF over GST control)"
same,binding signal,[13],"1.34 fold enrichment (6-mer frequency, TF over GST control)"
same,binding signal,[14],"1.45 fold enrichment (6-mer frequency, TF over GST control)"
same,binding signal,[15],"1.34 fold enrichment (6-mer frequency, TF over GST control)"
same,binding signal,[16],"1.4 fold enrichment (6-mer frequency, TF over GST control)"
same,binding signal,[17],"1.33 fold enrichment (6-mer frequency, TF over GST control)"
same,binding signal,[18],"1.82 fold enrichment (6-mer frequency, TF over GST control)"
same,binding signal,[19],"1.26 fold enrichment (6-mer frequency, TF over GST control)"
